From PubChem BioAssay (EPA / NIEHS)
Results filed as inconclusive are left out. More than one record can exist for a structure, and the calls need not agree. Calls of active or inactive are those of the source. The calls were made as follows: active = hit-call score of the fitted dose curve at least 0.9, where 1 is the maximum; inconclusive = response in the unintended direction; inactive = score below 0.9.

What was measured:
[1] = target: Estrogen receptor (Homo sapiens) (UniProt P03372); experiment: NVS_NR_hER: NovaScreen (NVS) Nuclear Receptor Binding Assay for human Estrogen Receptor (ER) (AID 2283348)
In short: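 Cell-free MCF7-derived ER preparation, specific radioligand displaced by test compound, read by scintillation counting 18 h post-dosing. Duplicate single-point 25 uM screen, then concentration-response confirmation; DMSO baseline.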

[2] = system: guinea pig Dopamine Transporter (DAT), gene 100714898; experiment: NVS_TR_gDAT: NovaScreen (NVS) Transporter Assay for guinea pig Dopamine Transporter (DAT) (AID 2283369);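 also: active compounds lower bound radioligand signal relative to DMSO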
In short: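 Radioligand displacement on membranes from guinea pig striatum, 2 h exposure, bound label counted by filtration and scintillation. Tested at 25 uM in duplicate, then actives in concentration series to 50 uM; DMSO as negative control.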

[3] = target: chimpanzee Androgen Receptor (AR), AR (gene 747460) (UniProt O97775); experiment: NVS_NR_cAR: NovaScreen (NVS) Nuclear Receptor Binding Assay for chimpanzee Androgen Receptor (AR) (AID 2283346);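 also: radioligand displacement from AR measured by scintillation counting in a cell-free assay; a loss of bound radioligand signal versus DMSO counts as binding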
chimpanzee Androgen Receptor (AR), AR (gene 747460), sequence (O97775 whole entry, looked up): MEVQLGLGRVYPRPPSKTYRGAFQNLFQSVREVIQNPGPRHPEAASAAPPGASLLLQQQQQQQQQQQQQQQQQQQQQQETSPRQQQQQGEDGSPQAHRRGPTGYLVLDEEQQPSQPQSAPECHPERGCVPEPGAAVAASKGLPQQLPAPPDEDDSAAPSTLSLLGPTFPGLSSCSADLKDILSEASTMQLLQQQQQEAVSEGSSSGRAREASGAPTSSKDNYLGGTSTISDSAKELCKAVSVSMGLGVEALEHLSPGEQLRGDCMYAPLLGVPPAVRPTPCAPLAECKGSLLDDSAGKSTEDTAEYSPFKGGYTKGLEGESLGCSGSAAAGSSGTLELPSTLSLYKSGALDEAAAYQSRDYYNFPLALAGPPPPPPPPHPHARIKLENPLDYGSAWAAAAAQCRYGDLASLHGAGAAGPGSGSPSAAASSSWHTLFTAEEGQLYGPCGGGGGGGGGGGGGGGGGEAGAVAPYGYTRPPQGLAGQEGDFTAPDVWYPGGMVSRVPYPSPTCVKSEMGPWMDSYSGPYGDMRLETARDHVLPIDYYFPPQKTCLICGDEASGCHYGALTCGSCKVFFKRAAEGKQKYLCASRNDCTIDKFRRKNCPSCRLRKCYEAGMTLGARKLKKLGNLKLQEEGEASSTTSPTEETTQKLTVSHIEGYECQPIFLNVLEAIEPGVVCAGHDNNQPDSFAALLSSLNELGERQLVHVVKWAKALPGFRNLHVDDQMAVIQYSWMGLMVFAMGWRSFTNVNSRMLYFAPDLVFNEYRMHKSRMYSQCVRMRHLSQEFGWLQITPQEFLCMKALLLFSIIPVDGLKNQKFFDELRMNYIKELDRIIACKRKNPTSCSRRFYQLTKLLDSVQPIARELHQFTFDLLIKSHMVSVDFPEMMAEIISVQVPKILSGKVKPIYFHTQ
In short: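 Cell-free competition binding with insect-cell (Sf9/Sf21) extracted chimpanzee AR; scintillation signal from lysate at 72 h. Screened in duplicate at 25 uM, then concentration-response for actives; fitting relative to DMSO.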

[4] = target: Androgen Receptor/SRC-1 Co-activator, AR (gene 367) (UniProt P10275); experiment: OT_AR_ARSRC1_0960: Odyssey Thera (OT) 16-hour HEK293T Protein-Complementation Assay for Androgen Receptor/SRC-1 Co-activator (AID 2283353);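 also: actives raise the signal above DMSO so potency reflects increased AR and SRC-1 complex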
Androgen Receptor/SRC-1 Co-activator, AR (gene 367), sequence (P10275 whole entry, looked up): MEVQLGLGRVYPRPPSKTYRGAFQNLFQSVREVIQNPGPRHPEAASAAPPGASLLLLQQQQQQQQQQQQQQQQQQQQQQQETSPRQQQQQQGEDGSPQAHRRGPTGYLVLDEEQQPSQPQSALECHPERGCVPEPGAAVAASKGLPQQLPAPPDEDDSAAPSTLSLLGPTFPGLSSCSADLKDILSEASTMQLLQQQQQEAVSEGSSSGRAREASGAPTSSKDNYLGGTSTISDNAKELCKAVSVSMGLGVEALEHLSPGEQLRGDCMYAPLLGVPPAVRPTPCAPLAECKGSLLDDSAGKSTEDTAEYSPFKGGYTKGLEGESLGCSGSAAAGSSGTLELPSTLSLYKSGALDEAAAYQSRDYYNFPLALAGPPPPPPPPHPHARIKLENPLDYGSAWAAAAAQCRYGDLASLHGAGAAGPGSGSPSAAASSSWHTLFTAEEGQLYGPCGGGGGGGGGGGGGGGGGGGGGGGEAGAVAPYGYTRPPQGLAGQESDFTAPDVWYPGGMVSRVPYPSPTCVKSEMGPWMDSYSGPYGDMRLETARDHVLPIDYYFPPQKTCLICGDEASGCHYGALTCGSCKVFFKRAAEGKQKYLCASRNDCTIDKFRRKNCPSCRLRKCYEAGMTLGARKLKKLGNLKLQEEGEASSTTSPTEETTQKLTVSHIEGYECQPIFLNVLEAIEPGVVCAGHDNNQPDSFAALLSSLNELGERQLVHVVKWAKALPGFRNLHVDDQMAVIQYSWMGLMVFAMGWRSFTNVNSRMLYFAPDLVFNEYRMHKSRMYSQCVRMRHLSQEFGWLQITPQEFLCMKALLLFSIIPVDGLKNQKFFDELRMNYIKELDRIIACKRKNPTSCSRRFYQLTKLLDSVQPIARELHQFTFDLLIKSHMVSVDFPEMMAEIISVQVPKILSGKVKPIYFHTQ
In short: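 Endpoint is gain-of-signal N/C fluorescence ratio in the 488 nm channel versus DMSO, from at least 400 cells per image, measured 16 h post-dosing. Cells: HEK293T stably carrying split-Venus AR/SRC-1 complementation constructs.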

[5] = target: Androgen Receptor/SRC-1 Co-activator, AR (gene 367) (UniProt P10275); experiment: OT_AR_ARSRC1_0480: Odyssey Thera (OT) 8-hour HEK293T Protein-Complementation Assay for Androgen Receptor/SRC-1 Co-activator (AID 2283354);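 also: hits raise the complementation signal above DMSO so AC50 marks enhancers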
In short: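 Reconstituted split-Venus YFP signal from AR–SRC-1 interaction, read by imaging 8 h post-dose in stable HEK293T lines. The 488 nm nucleus-to-cytoplasm ratio (≥400 cells/image) was fitted upward against DMSO.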

PGR (gene 5241) = PGR (gene 5241) (UniProt P06401); experiment: NVS_NR_hPR: NovaScreen (NVS) Nuclear Receptor Binding Assay for human Progestron Receptor (PR) (AID 2283360);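 also: active means loss of bound radioligand signal versus DMSO baseline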
In short: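 Cell-free radioligand binding using receptor protein extracted from T47D cells, read by scintillation counting 18 hours after dosing. Loss of signal relative to DMSO baseline indicates displacement; primary screen single concentration 25 uM in duplicate, actives followed in concentration series.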

[6] = target: Estrogen receptor (Homo sapiens) (UniProt P03372); experiment: OT_ER_ERaERa_1440: Odyssey Thera (OT) 24-hour HEK293T Protein-Complementation Assay for Estrogen Receptor-alpha/-alpha Homodimer (AID 2283349);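 also: hits raise fluorescence above DMSO for agonists and antagonists alike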
In short: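 HEK293T, stable ERα LBD (aa 310-547) homodimer PCA; 24 h compound exposure; mean fluorescence intensity (nuclear for agonists, nuclear plus cytoplasmic for antagonists) vs vehicle; positive fitting direction, DMSO baseline.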

[7] = target: Estrogen receptor (Homo sapiens) (UniProt P03372); experiment: OT_ER_ERaERa_0480: Odyssey Thera (OT) 8-hour HEK293T Protein-Complementation Assay for Estrogen Receptor-alpha/-alpha Homodimer (AID 2283351);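 also: rise in fluorescence from reassembled reporter fragments on ERα LBD homodimer in nucleus or whole cell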
In short: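 HEK293T cells stably expressing a PCA pair of ER alpha LBD (residues 310-547) were dosed for 8 hours. The gain in fluorescence intensity, nuclear for agonists and whole-cell for antagonists, was measured by laser scanning cytometry against DMSO vehicle.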

[8] = target: T1, Estrogen receptor (Homo sapiens) + Estrogen receptor beta (Homo sapiens) (UniProt P03372+Q92731); experiment: OT_ER_ERaERb_0480: Odyssey Thera (OT) 8-hour HEK293T Protein-Complementation Assay for Estrogen Receptor-alpha/-beta Heterodimer (AID 2283352)
In short: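 Fluorescence increase from reconstituted reporter fragments, quantified by laser scanning cytometer, reflects ER-alpha/ER-beta heterodimer formation in human HEK293T cells. Exposure 8 h; positive-direction fitting against DMSO vehicle.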

[9] = target: T1, Estrogen receptor (Homo sapiens) + Estrogen receptor beta (Homo sapiens); experiment: OT_ER_ERaERb_1440: Odyssey Thera (OT) 24-hour HEK293T Protein-Complementation Assay for Estrogen Receptor-alpha/-beta Homodimer (AID 2283356);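 also: heteromer of ER alpha and ER beta binding domains; hits raise reporter fluorescence and both agonists and antagonists give an increase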
In short: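 Fragment complementation between ER alpha (310-547) and ER beta (263-489) ligand-binding domains in HEK293T cells; signal read 24 h post-dosing by laser scanning cytometer. Gain of fluorescence relative to DMSO fitted.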

[10] = target: Estrogen receptor beta (Homo sapiens) (UniProt Q92731); experiment: OT_ER_ERbERb_0480: Odyssey Thera (OT) 8-hour HEK293T Protein-Complementation Assay for Estrogen Receptor-beta/-beta Homodimer (AID 2283357);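 also: active means signal gain over DMSO baseline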
Estrogen receptor beta (Homo sapiens), sequence (Q92731 whole entry, looked up, the tested form may be a part): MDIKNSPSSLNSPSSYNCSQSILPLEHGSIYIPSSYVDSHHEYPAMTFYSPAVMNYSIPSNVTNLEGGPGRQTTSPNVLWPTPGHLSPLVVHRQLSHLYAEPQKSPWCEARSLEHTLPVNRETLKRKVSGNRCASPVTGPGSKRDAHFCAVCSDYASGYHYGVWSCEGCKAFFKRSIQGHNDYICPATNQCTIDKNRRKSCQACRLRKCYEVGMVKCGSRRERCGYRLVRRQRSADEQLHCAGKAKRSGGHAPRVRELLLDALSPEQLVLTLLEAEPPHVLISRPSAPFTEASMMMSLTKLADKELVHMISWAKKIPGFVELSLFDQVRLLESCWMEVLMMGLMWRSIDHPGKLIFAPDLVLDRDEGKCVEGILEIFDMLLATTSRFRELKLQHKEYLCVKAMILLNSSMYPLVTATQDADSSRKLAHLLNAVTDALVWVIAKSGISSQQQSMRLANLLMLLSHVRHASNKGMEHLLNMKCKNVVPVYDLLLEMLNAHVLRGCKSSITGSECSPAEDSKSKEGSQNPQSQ
In short: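 ER-beta LBD homodimer PCA stably expressed in HEK293T; 8 h compound exposure, then formaldehyde fixation and Draq5 staining. Gain in nuclear/cytoplasmic fluorescence intensity versus DMSO vehicle, read on laser scanning cytometer.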

[11] = target: Nuclear receptor subfamily 1 group I member 2 (Homo sapiens) (UniProt O75469); experiment: NVS_NR_hPXR: NovaScreen (NVS) Nuclear Receptor Binding Assay for human Pregnane X Receptor (PXR) (AID 2283365);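 also: a drop in FRET signal versus DMSO baseline means the compound binds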
Nuclear receptor subfamily 1 group I member 2 (Homo sapiens), sequence (O75469 whole entry, looked up): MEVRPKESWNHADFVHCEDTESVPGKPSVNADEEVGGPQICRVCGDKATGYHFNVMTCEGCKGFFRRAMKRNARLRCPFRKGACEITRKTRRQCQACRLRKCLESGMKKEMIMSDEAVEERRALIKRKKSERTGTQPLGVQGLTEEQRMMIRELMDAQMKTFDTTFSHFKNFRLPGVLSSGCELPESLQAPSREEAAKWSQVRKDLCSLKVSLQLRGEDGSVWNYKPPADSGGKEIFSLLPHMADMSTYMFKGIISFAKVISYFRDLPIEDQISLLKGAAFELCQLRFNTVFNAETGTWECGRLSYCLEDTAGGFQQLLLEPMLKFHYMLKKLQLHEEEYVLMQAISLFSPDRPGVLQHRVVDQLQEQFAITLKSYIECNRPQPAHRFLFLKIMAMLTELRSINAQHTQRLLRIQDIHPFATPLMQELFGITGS
In short: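 Human PXR binding measured by TR-FRET in a cell-free format, 2 h exposure. Single-concentration duplicates at 25 uM preceded concentration-response retests of actives; endpoint fitted positively relative to DMSO, loss of signal indicating binding.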

[12] = target: Peroxisome proliferator-activated receptor gamma (Homo sapiens) (UniProt P37231); experiment: NVS_NR_hPPARg: NovaScreen (NVS) Nuclear Receptor Binding Assay for human Peroxisome Proliferator-activated Receptor gamma (PPARg) (AID 2283370)
In short: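 Fluorescence polarization readout of ligand binding to extracted human PPARg, measured at 2 h. Duplicate single-point screen at 25 uM, then concentration-series retesting; activity defined as signal loss versus DMSO.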

[13] = target: human Peroxisome Proliferator-activated Receptor alpha (PPARa), PPARA (gene 5465) (UniProt Q07869); experiment: NVS_NR_hPPARa: NovaScreen (NVS) Nuclear Receptor Binding Assay for human Peroxisome Proliferator-activated Receptor alpha (PPARa) (AID 2283359);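 also: activity means loss of TR-FRET signal versus DMSO baseline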
In short: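 Loss of TR-FRET binding signal relative to DMSO was measured 1 h after chemical addition to extracted receptor protein. Chemicals were first tested in duplicate at 25 uM, and actives were followed up in concentration series.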

[14] = target: Retinoic acid receptor alpha (Homo sapiens) (UniProt P10276); experiment: NVS_NR_hRARa_Agonist: NovaScreen (NVS) Nuclear Receptor Binding Assay for human Retinoic Acid Alpha Receptor Agonism (RAR) (AID 2283361)
Retinoic acid receptor alpha (Homo sapiens), sequence (P10276 whole entry, looked up): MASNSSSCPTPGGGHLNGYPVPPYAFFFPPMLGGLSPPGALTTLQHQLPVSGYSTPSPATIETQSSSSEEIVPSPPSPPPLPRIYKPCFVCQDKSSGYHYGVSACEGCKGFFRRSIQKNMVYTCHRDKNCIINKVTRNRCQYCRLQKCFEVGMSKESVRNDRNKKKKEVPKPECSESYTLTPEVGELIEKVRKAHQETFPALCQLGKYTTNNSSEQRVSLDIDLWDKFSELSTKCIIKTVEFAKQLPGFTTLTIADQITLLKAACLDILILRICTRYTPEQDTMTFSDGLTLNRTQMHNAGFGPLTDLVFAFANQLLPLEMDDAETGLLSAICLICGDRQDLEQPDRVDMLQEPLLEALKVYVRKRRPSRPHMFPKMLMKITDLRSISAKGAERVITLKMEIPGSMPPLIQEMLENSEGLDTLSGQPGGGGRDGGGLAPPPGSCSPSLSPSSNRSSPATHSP
In short: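 Agonist-mode TR-FRET binding format using extracted protein, measured at 2 h post-dosing. Initial duplicate single-point screen at 25 uM preceded concentration series for actives; activity was normalized to DMSO baseline.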

[15] = target: rat Androgen Receptor (AR), Ar (gene 24208) (UniProt P15207); experiment: NVS_NR_rAR: NovaScreen (NVS) Nuclear Receptor Binding Assay for rat Androgen Receptor (AR) (AID 2283366)
rat Androgen Receptor (AR), Ar (gene 24208), sequence (P15207 whole entry, looked up): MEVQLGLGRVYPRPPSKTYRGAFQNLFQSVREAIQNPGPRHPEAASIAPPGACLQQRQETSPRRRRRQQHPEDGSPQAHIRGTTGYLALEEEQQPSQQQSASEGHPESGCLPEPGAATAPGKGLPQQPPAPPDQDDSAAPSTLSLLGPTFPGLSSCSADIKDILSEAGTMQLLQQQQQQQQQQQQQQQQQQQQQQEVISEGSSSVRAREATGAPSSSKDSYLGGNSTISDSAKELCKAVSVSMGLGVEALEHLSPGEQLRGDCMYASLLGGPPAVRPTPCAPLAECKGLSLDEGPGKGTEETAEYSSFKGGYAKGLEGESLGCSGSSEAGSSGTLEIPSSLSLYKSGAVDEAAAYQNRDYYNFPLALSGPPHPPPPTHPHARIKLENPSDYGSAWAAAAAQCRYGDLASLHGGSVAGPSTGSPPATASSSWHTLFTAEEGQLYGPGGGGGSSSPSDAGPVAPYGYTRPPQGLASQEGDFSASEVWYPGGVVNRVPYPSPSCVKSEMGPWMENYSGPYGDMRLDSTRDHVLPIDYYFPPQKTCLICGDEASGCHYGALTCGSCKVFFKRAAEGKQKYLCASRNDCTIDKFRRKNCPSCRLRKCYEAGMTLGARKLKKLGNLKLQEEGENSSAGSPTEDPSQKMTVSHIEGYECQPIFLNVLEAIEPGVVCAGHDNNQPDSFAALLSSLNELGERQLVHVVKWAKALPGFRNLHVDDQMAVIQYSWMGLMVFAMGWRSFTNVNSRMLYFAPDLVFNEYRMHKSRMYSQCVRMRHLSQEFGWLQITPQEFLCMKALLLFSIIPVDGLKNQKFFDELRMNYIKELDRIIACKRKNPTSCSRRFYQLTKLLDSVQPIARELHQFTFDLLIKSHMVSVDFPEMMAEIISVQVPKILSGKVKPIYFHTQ
In short: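 Actives from a duplicate single-concentration (25 uM) primary run went on to concentration series. Displacement of radioligand was counted by filtration and scintillation, 18 h post-dose, using prostate extracts from testosterone-pretreated rats, with DMSO as baseline.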

[16] = target: Retinoic acid receptor alpha (Homo sapiens) (UniProt P10276); experiment: NVS_NR_hRAR_Antagonist: NovaScreen (NVS) Nuclear Receptor Binding Assay for human Retinoic Acid Alpha Receptor Antagonism (RAR) (AID 2283358)
In short: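 RARalpha antagonism was read by TR-FRET as loss of binding signal versus DMSO, 2 h after chemical addition, in a biochemical format. Single-concentration duplicates (25 uM) were run first, and actives were retested in concentration series.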

[17] = target: human Thyroid Receptor Alpha (TRa), THRA (gene 7067) (UniProt P10827); experiment: NVS_NR_hTRa_Antagonist: NovaScreen (NVS) Nuclear Receptor Binding Assay for human Thyroid Receptor Alpha Antagonism (TRa) (AID 2283362);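 also: activity is loss of signal relative to DMSO baseline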
In short: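 Actives from a duplicate 25 uM single-point screen were retested in concentration series. The cell-free antagonist-format binding assay was read by AlphaLISA chemiluminescence at 1 h, scored as signal loss relative to DMSO.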

[18] = target: Glucocorticoid receptor (Homo sapiens) (UniProt P04150); experiment: NVS_NR_hGR: NovaScreen (NVS) Nuclear Receptor Binding Assay for human Glucocorticoid Receptor (GR) (AID 2283363);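 as to AC50: activity is loss of specific radioligand binding signal relative to DMSO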
Glucocorticoid receptor (Homo sapiens), sequence (P04150 whole entry, looked up): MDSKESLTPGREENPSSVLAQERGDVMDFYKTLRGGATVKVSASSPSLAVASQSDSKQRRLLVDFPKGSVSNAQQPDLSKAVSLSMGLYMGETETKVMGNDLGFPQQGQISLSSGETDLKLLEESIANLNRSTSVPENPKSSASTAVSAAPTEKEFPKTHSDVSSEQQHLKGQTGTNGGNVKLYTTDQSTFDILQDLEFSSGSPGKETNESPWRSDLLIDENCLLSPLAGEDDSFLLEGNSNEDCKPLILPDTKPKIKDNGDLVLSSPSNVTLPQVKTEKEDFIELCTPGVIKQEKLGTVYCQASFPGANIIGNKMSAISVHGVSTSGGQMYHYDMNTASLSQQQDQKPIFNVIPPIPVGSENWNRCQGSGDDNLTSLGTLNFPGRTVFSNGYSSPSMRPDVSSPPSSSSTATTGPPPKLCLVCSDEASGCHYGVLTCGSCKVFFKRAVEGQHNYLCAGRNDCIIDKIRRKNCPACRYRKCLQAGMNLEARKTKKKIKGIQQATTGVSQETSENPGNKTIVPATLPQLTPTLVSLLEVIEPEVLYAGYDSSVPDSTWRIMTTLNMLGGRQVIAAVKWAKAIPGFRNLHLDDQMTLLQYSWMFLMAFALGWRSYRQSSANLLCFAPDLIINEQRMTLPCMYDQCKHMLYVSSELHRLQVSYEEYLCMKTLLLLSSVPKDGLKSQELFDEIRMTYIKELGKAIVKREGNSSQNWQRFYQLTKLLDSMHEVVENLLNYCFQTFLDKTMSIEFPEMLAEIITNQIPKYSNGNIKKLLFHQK
In short: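 Compounds first tested in duplicate at 25 uM, actives followed up in concentration series. Binding to extracted GR protein measured as competitive radioligand displacement, filter scintillation read 16 h post-dosing, normalised to DMSO.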

[19] = target: guinea pig Sigma Receptor, Non-selective Binding, SIGMAR1 (gene 100135589) (UniProt Q60492); experiment: NVS_OR_gSIGMA_NonSelective: NovaScreen (NVS) Nuclear Receptor Binding Assay for guinea pig Sigma Receptor, Non-selective Binding (AID 2283367)
In short: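 Guinea pig brain membrane sigma sites were labelled with a radioligand, and bound radioactivity was counted after filtration 1 h post-dose. Compounds were screened at 25 uM in duplicate, then retested as concentration series when active.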

Measured: AC50

O=C1C=CC(=O)N1c1ccc(Cc2ccc(N3C(=O)C=CC3=O)cc2)cc1
active: [2] 11.3 µM
inactive: [1]

C[C@]12CC[C@H]3C(=CCc4cc(O)ccc43)[C@@H]1CCC2=O
inactive: [3]
active: [3] 5.87 µM | [4] 1.42 µM | [5] 0.555 µM | PGR (gene 5241) 46.7 µM | [2] 1.16 µM

CCCCOC(=O)[C@H](C)O
inactive: [6] | [7]

Cc1ccc(O)c(-n2nc3ccccc3n2)c1
inactive: [1] | [6] | [7] | [8] | [9] | [10]

CCc1cc(Cc2cc(CC)c(N)c(CC)c2)cc(CC)c1N
inactive: [6] | [7] | [8] | [10] | [11] | [12]
active: [1] 0.0643 µM | [9] 12.4 µM | [12] 14.2 µM

CCCCCCCCCCCCCC[P+](CCCC)(CCCC)CCCC
active: [3] 23.1 µM | [1] 14.3 µM | [4] 3.59 µM | [5] 12.3 µM | [13] 8.54 µM | [14] 3.23 µM | [11] 0.0885 µM | [15] 3.82 µM
inactive: [6] | [7] | [9] | [10]

O=C1c2ccccc2C(=O)c2c(Cl)cccc21
active: [3] 0.93 µM
inactive: [15]

CCCCCCCC/C=C\CCCCCCCC(=O)OCC(O)CO (configuration not stated)
active: [13] 17 µM | [11] 8.56 µM | [15] 34.8 µM
not listed: [1] | [2] | PGR (gene 5241) | [14] | [17] | [18] | [19]
inactive: all other assays above

CCCCOC(=O)C(C)O (configuration not stated)
inactive: [1] | [6] | [7]

CC(C)(C)C(=O)C1C(=O)c2ccccc2C1=O
inactive: [1]

CC(C)OC=O
inactive: [6] | [7]

O=C(c1ccccc1)c1ccc(O)cc1O
inactive: [3]
active: [3] 9.97 µM | [1] 1.42 µM | [6] 22.7 µM | [7] 22.7 µM

CCN(CC)c1ccc(C=O)c(O)c1
active: [3] 0.298 µM | PGR (gene 5241) 41.7 µM | [15] 25 µM | [2] 15 µM

CCN=c1cc2oc3cc(NCC)c(C)cc3c(-c3ccccc3C(=O)OCC)c-2cc1C
active: [1] 5.29 µM | [6] 62.3 µM | [7] 12.2 µM | [8] 71.3 µM | [4] 0.55 µM | [5] 12.5 µM | [10] 55.1 µM | [14] 18.1 µM | [17] 38.3 µM | [18] 9.39 µM | [15] 6.57 µM
inactive: [9]

CCC(Cc1c(I)cc(I)c(N)c1I)C(=O)O (configuration not stated)
inactive: [1] | [6]
active: [7] 66.3 µM

F[Si-2](F)(F)(F)(F)F
inactive: [6] | [7] | [8] | [4] | [5] | [9]

CCCCCCCCn1sc(Cl)c(Cl)c1=O
inactive: [6] | [7] | [10] | [12]
active: [1] 0.549 µM

CCCCCCCCCc1ccc(OCCO)cc1
active: [6] 19.7 µM | [8] 4.81 µM | [4] 20 µM | [5] 25.4 µM | [9] 4.94 µM | [10] 4.92 µM
inactive: [1] | [7] | [11] | [12]

CC(=O)CCC(C)C
inactive: [3] | [7] | [12]
active: [6] 69.3 µM

CCN=C1C=CC(=C(c2ccc(N(CC)CC)cc2)c2ccc(N(CC)CC)cc2)c2ccccc21
inactive: [6] | [7] | [8] | [9] | [10] | [12]
active: [3] 3.61 µM | [1] 13.8 µM | [4] 0.451 µM | [5] 1.04 µM | [17] 1.15 µM | [18] 0.404 µM | [15] 1.05 µM

O=C1c2c(O)ccc(Nc3ccc(CCO)cc3)c2C(=O)c2c([N+](=O)[O-])ccc(O)c21
inactive: [3]
active: [18] 23.5 µM

C#CC(O)CCC (configuration not stated)
inactive: [3] | [15]

CCCCCCCCCCCCC[N+](C)(C)Cc1ccccc1
active: [16] 9.07 µM | [13] 21 µM | [14] 13.4 µM
inactive: [18]

CCCCCCCC/C=C\CCCCCCCC(=O)N(C)CC(=O)O
active: [18] 4.85 µM
inactive: [13]

c1ccc(C[P+](c2ccccc2)(c2ccccc2)c2ccccc2)cc1
active: [19] 4.57 µM

Cc1cc(C)c(O)c(C(C)(C)C)c1
active: [19] 16.5 µM
